PubChem BioAssay (NCATS)
Results filed as inconclusive are left out. The source made the active and inactive calls. The call rests on the fitted dose curve; in most records, active means well fitted curve in the direction sought with a large enough effect; inconclusive means small, poorly fitted or top-dose-only effect, or another doubt; inactive means no such curve, though single readings can be large; an effect the other way counts as inactive or inconclusive.

Experiments:
[1] = biological target: Nuclear receptor subfamily 1 group I member 3 (Homo sapiens) (UniProt Q14994); test: qHTS for Constitutive Androstane Receptor (CAR) Agonist screened against the NCATS CANVASS Library (AID 1347373);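 further: every well also contained 1.5 µM PK11195 alongside the test compound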
Chain of Nuclear receptor subfamily 1 group I member 3 (Homo sapiens) (Q14994 whole entry, looked up): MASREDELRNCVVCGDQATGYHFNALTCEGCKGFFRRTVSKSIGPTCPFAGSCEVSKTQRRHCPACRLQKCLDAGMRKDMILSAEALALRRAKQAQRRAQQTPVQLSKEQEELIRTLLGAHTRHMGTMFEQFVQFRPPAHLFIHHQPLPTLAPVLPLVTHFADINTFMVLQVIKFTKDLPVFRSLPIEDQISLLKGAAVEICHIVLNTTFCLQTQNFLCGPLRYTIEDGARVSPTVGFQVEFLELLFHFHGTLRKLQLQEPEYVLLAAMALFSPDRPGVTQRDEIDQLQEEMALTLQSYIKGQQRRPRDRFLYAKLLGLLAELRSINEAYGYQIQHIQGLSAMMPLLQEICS
In short: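 CAR agonism is scored as CYP2B6-promoter luciferase induction in a double-stable transfected HepG2 line, where 1.5uM PK11195 is included in each well. Compounds were tested over a 24hr exposure.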

[2] = qHTS for Hypoxia signaling pathway (HIF-1) antagonists against the NCATS CANVASS Library (AID 1347374);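 further: HRE-bla ME-180 cells stimulated with cobalt chloride to stabilize HIF-1alpha; nearly all actives have a fitted effect of over 60% in size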
In short: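 HRE-bla ME-180 cells (2,000/well, 0.5% dialyzed FBS) were pre-incubated 5 h, then given an 11-point compound series plus CoCl2 (60 uM solution as added) for 17 h at 37C. CCF4 β-lactamase read (ex 405, em 460/530 nm) after 2 h at RT.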

[3] = qHTS for Hypoxia signaling pathway (HIF-1) agonists against the NCATS CANVASS Library (AID 1347375)
Description: Natural products and their derivatives continue to be wellsprings of nascent therapeutic potential. However, many laboratories have limited resources for biological evaluation, leaving their previously isolated or synthesized compounds largely or completely untested. To address this issue, the Canvass library of natural products was assembled (https://tripod.nih.gov/canvass), in collaboration with academic and industry researchers, for quantitative high-throughput screening (qHTS) across a diverse set of cell-based and biochemical assays. The pure (>85% purity by liquid chromatography/mass spectrometry [LC/MS]) Canvass library of 346 natural products were submitted by 45 academic laboratories and companies around the world. We collected pure natural products to circumvent deconvolution and structure elucidation due to time and resource limitations. The library was formatted into 1536-well plates and evaluated in 50 qHTS (in an 11-pnt concentration series) bioassays with broad scope of disease-relevant mechanisms. The resulting data set from 50 different assays was then systematically analyzed to identify overall trends and specific natural products with interesting biological activities. […] The compounds were also tested for auto fluorescence that may interfere with the biological target readout resulting in potential false positives and/or negatives. […]

[4] = 10-beta competent E. coli microbial cell viability qHTS against the NCATS CANVASS Library (AID 1347376)
In short: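 Cytotoxicity toward competent E. coli is scored from cellular ATP content via BacTiter-Glo luminescence following overnight compound exposure at 37C, 5% CO2.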

[5] = qHTS for H2AX Agonists against the NCATS CANVASS Library (AID 1347378);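 further: phospho-H2AX S139 level in CHO-K1 lysates by TR-FRET emission ratio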
In short: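 CHO-K1, 1000 cells/well, o/n 37C; cpd several conc, 3 hr 37C, 0.76% DMSO; lyse 30 min RT; cryptate anti-pH2AX(S139) + d2 anti-H2AX, 24 hr RT; HTRF 665/620.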

[6] = qHTS for Inflammasome Signaling Inhibitors: IL-1-beta AlphaLISA screen against the NCATS CANVASS Library (AID 1347379); conditions: THP-1 LPS/ATP, IL-1B AlphaLISA secretion, 16 h; at 57.5 µM (top of the series);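 further: human THP-1 cells primed with LPS then triggered with ATP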
In short: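 Human THP-1 cells were pretreated 1 hr at 37 °C with compounds (up to 57.5 uM final), then stimulated with LPS (250 ng/mL final) and ATP (1.25 mM final). Secreted IL-1B was read by AlphaLISA after 16 hr.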

[7] = Inflammasome Signaling qHTS Counterscreen: IL-1-beta AlphaLISA counterscreen against the NCATS CANVASS Library (AID 1347381);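 further: cell-free check with purified IL-1β in medium and no THP-1 cells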
In short: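 To flag interference with the AlphaLISA read-out, a known amount of purified IL-1-beta (4 pg) replaced cell supernatant. Detection used anti-IL-1-beta acceptor beads, biotinylated antibody and streptavidin donor beads at room temperature.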

[8] = Cytotoxicity qHTS for assessment of Hepg2 cells membrane integrity screened against the NCATS CANVASS Library (AID 1347387)
In short: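 Fluorescence proportional to lysed-cell number, from LDH leaking out of HepG2 cells exposed 5 hr at 37C to 0.59 nM - 46 uM compound (11-point qHTS), is measured after 10 min with CytoTox-ONE.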

[9] = qHTS for Activators of p53 Stress Response Pathway screened against the NCATS CANVASS Library (AID 1347388)
In short: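 p53RE-bla HCT-116 cells (4000/well) were pre-incubated for 5 h, then treated with compound (11 points) for 16 h at 37C. After 2 h with CCF4, the 460/530 nm ratio gave reporter activation; CellTiter-Glo measured viability.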

[10] = qHTS assay for small molecule disruptors of mitochondrial membrane potential screened against the NCATS CANVASS Library (AID 1347389); further: nearly all actives have a fitted effect of over 60% in size
In short: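 Compounds tested in 11-point qHTS series on HepG2 cells for 1 hr; membrane-potential dye added for 30 min at 37C. Lower red-to-green ratio indicates loss of potential.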

Measured: outcome

NCC(O)c1ccc(O)cc1 (stereo not given)
inactive: all assays above
